For 25 compounds, Potency results are on record in PubChem BioAssay (NCATS).

Experiment [1] is described as follows: qHTS of pediatric cancer cell lines to identify multiple opportunities for drug repurposing: Primary screen for RD cells (AID 1347104). Note: nearly all actives have a fitted effect of over 55% in size. Note: potency is the fitted concentration of half-maximal effect. In outline:
(§1)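 Primary screen of approved and investigational compounds on cells in growth media at 37 degrees C, 5% CO2. MIPE set at 11-point and NPC set at 8-point dilutions; viability scored by ATP-based luminescence at 48 hours.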
(In qHTS, concentration-response curves come from the screen itself.)

Experiment [2] can be described thus: qHTS of pediatric cancer cell lines to identify multiple opportunities for drug repurposing: Primary screen for MG 63 (6-TG R) cells (AID 1347105). Note: nearly all actives have a fitted effect of over 50% in size. Note: potency is the fitted concentration of half-maximal effect. The method, boiled down: as §1
The nature of experiment [3]: qHTS of pediatric cancer cell lines to identify multiple opportunities for drug repurposing: Confirmatory screen for SK-N-MC cells (AID 1347111).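 Note: potency is the fitted concentration of half-maximal effect; cells exposed to compound for 48 h before the readout; nearly all actives have a fitted effect of over 70% in size.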 In outline: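 SK-N-MC cells at 500-1,000 cells/well in growth media were pre-incubated 5 h, then exposed to compounds at 11-point dilutions for 48 h at 37 degrees C, 5% CO2. Viability was read as CellTiter-Glo luminescence.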

The nature of experiment [4]: qHTS of pediatric cancer cell lines to identify multiple opportunities for drug repurposing: Confirmatory screen for BT-12 cells (AID 1347112). Note: nearly all actives have a fitted effect of over 55% in size. The method, boiled down:
(§2)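 Viability after 48 h compound treatment at 37C, 500-1,000 cells/well, read as ATP luminescence with CellTiter-Glo. Primary screens used 11-point (MIPE, 0.78 nM-46 µM) or 8-point (NPC, 0.59 nM-46 µM) final concentrations; follow-up screens used 11-point dilutions.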

Experiment [5] is described as follows: qHTS of pediatric cancer cell lines to identify multiple opportunities for drug repurposing: Confirmatory screen for NB-EBc1 cells (AID 1347115). Note: nearly all actives have a fitted effect of over 45% in size. Note: potency is the fitted concentration of half-maximal effect. The method, boiled down: as §2
Experiment [6] can be described thus: qHTS of pediatric cancer cell lines to identify multiple opportunities for drug repurposing: Confirmatory screen for TC32 cells (AID 1347118). Note: potency is the fitted concentration of half-maximal effect; nearly all actives have a fitted effect of over 65% in size. The method, boiled down: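 Luminescent CellTiter-Glo read-out of metabolically active TC32 cells after 48 h compound exposure. Primary: MIPE 11-point, 0.78 nM–46 µM; NPC 8-point, 0.59 nM–46 µM. Confirmatory: 11-point dilutions.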

Experiment [7] in a line: qHTS of pediatric cancer cell lines to identify multiple opportunities for drug repurposing: Confirmatory screen for control Hh wild type fibroblast cells (AID 1347121). Note: nearly all actives have a fitted effect of over 70% in size. In outline:
as §2

Experiment [8] in a line: qHTS of pediatric cancer cell lines to identify multiple opportunities for drug repurposing: Confirmatory screen for U-2 OS cells (AID 1347122). Note: nearly all actives have a fitted effect of over 65% in size. Note: potency is the fitted concentration of half-maximal effect. The method, boiled down:
as §2

A short description of experiment [9]: qHTS of pediatric cancer cell lines to identify multiple opportunities for drug repurposing: Confirmatory screen for Rh41 cells (AID 1347123). Note: nearly all actives have a fitted effect of over 60% in size. Note: potency is the fitted concentration of half-maximal effect. The method, boiled down:
as §2

The nature of experiment [10]: qHTS of pediatric cancer cell lines to identify multiple opportunities for drug repurposing: Confirmatory screen for RD cells (AID 1347124).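 Note: cells exposed to compound for 48 h before viability readout; nearly all actives have a fitted effect of over 65% in size.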 In outline:
as §2

A short description of experiment [11]: qHTS of pediatric cancer cell lines to identify multiple opportunities for drug repurposing: Confirmatory screen for LAN-5 cells (AID 1347113). Note: nearly all actives have a fitted effect of over 65% in size. Note: potency is the fitted concentration of half-maximal effect. In outline: as §2
Experiment [12] in a line: qHTS of pediatric cancer cell lines to identify multiple opportunities for drug repurposing: Confirmatory screen for DAOY cells (AID 1347114). Note: nearly all actives have a fitted effect of over 65% in size. Note: potency is the fitted concentration of half-maximal effect. In outline: (§3)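 Viability measured as metabolically active cells via CellTiter-Glo luminescence following 48 hours of compound exposure, 11-point dilutions in confirmatory testing. 500-1,000 cells/well plated 5 hours before dosing; controls were DMSO and 2.3 µM bortezomib.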

The nature of experiment [13]: qHTS of pediatric cancer cell lines to identify multiple opportunities for drug repurposing: Confirmatory screen for SJ-GBM2 cells (AID 1347116). Note: nearly all actives have a fitted effect of over 60% in size. Note: potency is the fitted concentration of half-maximal effect. In outline: as §3
Experiment [14] in a line: qHTS of pediatric cancer cell lines to identify multiple opportunities for drug repurposing: Confirmatory screen for MG 63 (6-TG R) cells (AID 1347119). Note: nearly all actives have a fitted effect of over 55% in size. Note: potency is the fitted concentration of half-maximal effect. In outline: as §2
Experiment [15] is described as follows: qHTS of pediatric cancer cell lines to identify multiple opportunities for drug repurposing: Confirmatory screen for Rh18 cells (AID 1347125). Note: nearly all actives have a fitted effect of over 55% in size. Note: potency is the fitted concentration of half-maximal effect. The method, boiled down:
as §2

Experiment [16] is described as follows: qHTS of pediatric cancer cell lines to identify multiple opportunities for drug repurposing: Primary screen for control Hh wild type fibroblast cells (AID 1347106). The method, boiled down:
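Cells (500-1,000/well) in growth media were settled 5 h at 37 degrees C, then given compounds for 48 h. Viability was read as CellTiter-Glo luminescence. Primary runs used MIPE at 11 points (0.78 nM-46 µM) and NPC at 8 points (0.59 nM-46 µM); follow-ups used 11 points.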

Experiment [17] can be described thus: qHTS of pediatric cancer cell lines to identify multiple opportunities for drug repurposing: Primary screen for Rh41 cells (AID 1347108). Note: nearly all actives have a fitted effect of over 70% in size. Note: potency is the fitted concentration of half-maximal effect. In outline:
as §1

The nature of experiment [18]: qHTS of pediatric cancer cell lines to identify multiple opportunities for drug repurposing: Confirmatory screen for Rh30 cells (AID 1347126). Note: nearly all actives have a fitted effect of over 55% in size. In outline: as §2
Experiment [19] in a line: qHTS of pediatric cancer cell lines to identify multiple opportunities for drug repurposing: Primary screen for Rh30 cells (AID 1347107). Note: nearly all actives have a fitted effect of over 75% in size. Note: potency is the fitted concentration of half-maximal effect. In outline: as §2
Experiment [20] can be described thus: qHTS of pediatric cancer cell lines to identify multiple opportunities for drug repurposing: Confirmatory screen for NB1643 cells (AID 1347109). Note: nearly all actives have a fitted effect of over 45% in size. Note: potency is the fitted concentration of half-maximal effect. The method, boiled down:
as §2

“And” between values parts separate entries of the source, which are not always exact repeats. Equal values may be shown once. Results filed as inconclusive are left out. The source made the active and inactive calls. Calls come from the whole dose curve; as a rule, active = well fitted curve in the direction sought with a large enough effect; inconclusive = small, poorly fitted or top-dose-only effect, or another doubt; inactive = no such curve, though single readings can be large; an effect the other way counts as inactive or inconclusive.

`CCCS(=O)(=O)Nc1ccc(F)c(C(=O)c2c[nH]c3ncc(-c4ccc(Cl)cc4)cc23)c1F`: the Potency in [1] is 18.7 µM (active); in [2], 14.8 µM (active); in [3], 23.3 µM (active); in experiment [6] it was 18.5 µM (active); in experiment [8] it was 23.3 µM (active); in experiment [9] it was 13.1 µM (active). For the same compound, the Potency result in experiment [4], in experiment [5], in [7] and in experiment [10] was “inactive” each time.

For `NC(=O)c1ccc(I)c([N+](=O)[O-])c1`, the Potency entry in experiment [1], in experiment [2], in experiment [4], in experiment [11], in [5] and in experiment [13] was “inactive” throughout. The Potency entry in experiment [14], in [7], in [8], in experiment [10] and in [15] was “inactive” in each case. Besides, the Potency in experiment [3] was 55.1 µM (active); in experiment [12], 61.8 µM (active); in [6] it was 39 µM (active); in experiment [9], 43.7 µM (active).

With `Cc1ccnc(NS(=O)(=O)c2ccc(NC(=O)Nc3ccc(S(=O)(=O)Nc4nccc(C)n4)cc3)cc2)n1`, the Potency entry in [1], in [2], in experiment [16] and in [17] was “inactive” in each case.

Turning to `CC(C)(N)C(=O)N[C@H](COCc1ccccc1)C(=O)N1CCC2(CC1)CN(S(C)(=O)=O)c1ccccc12`, the Potency in experiment [1] is 26.4 µM (active). Also, in [16], the Potency result was “inactive”.

`CS(=O)(=O)c1ccc(C(=O)Nc2ccc(Cl)c(-c3ccccn3)c2)c(Cl)c1`: the Potency result in experiment [1], in experiment [16], in experiment [4], in [11], in experiment [12] and in experiment [5] was “inactive” each time. In addition, the Potency entry in experiment [13], in experiment [14], in experiment [7], in experiment [8], in experiment [10] and in experiment [15] was “inactive” in each case. For the same compound, the Potency entry in [18] was “inactive”. Moreover, the Potency in [6] was 4.65 µM (active).

For the compound `Cc1cc([C@@H](C)Nc2ccccc2C(=O)O)c2nc(N3CCOCC3)cc(=O)n2c1`, the Potency in experiment [1] is 12.1 µM (active); in experiment [2] it was 1.71 µM (active); in experiment [17], 8.55 µM (active). Further, the Potency entry in [16] is “inactive”.

As to `Clc1ccc(Nc2nnc(Cc3ccncc3)c3ccccc23)cc1`, the Potency result in [1], in experiment [16], in experiment [19] and in experiment [17] was “inactive” each time.

Turning to `Oc1cccc(-c2nc(N3CCOCC3)c3oc4ncccc4c3n2)c1`, the Potency in experiment [1] is 0.241 µM (active); in [2], 0.0855 µM (active); in experiment [19] it was 13.6 µM (active); in [17] it was 0.382 µM (active); in [20], 2.4 µM (active); in experiment [3], 0.759 µM (active). Further, the Potency is 0.537 µM (active) in [11]; 13.5 µM (active) in [5]; 2.93 µM (active) in experiment [13]; 0.427 µM (active) in experiment [6]; 0.135 µM (active) in experiment [14]; 0.522 µM (active) in experiment [9]. The Potency in experiment [15] is 1.7 µM (active).

In the case of `Cc1cc2c(C(C)C)c(O)c(O)c(C=O)c2c(O)c1-c1c(C)cc2c(C(C)C)c(O)c(O)c(C=O)c2c1O`, the Potency was 26.6 µM (active) and 29.6 µM (active) in [1]; 21.1 µM (active) and 23.5 µM (active) in experiment [2]; 16.8 µM (active) and 18.7 µM (active) in experiment [17]. Besides, in [16], the Potency entry was “inactive”.

As for `Nc1nccc(-c2ccc3noc(-c4ccc(Cl)cc4)c3c2)n1`, the Potency entry in experiment [1], in [2], in experiment [19] and in experiment [17] was “inactive” in each case.

With `Cc1ccccc1C(OCCN(C)C)c1ccccc1` (configuration not stated), the Potency entry in experiment [1], in experiment [2], in experiment [16] and in [17] was “inactive” throughout.

Regarding `Cc1cccc(-c2nn(C(=S)Nc3ccccc3)cc2-c2ccnc3ccccc23)n1`, the Potency entry in [1], in [2], in experiment [16] and in [17] was “inactive” throughout.

Consider `NC(N)=NC(=O)c1nc(Cl)c(N)nc1N`, for which the Potency result in [1], in [2], in experiment [16], in experiment [19], in [17] and in [20] was “inactive” throughout. In addition, the Potency result in [4], in [11], in [12], in experiment [5], in [13] and in experiment [14] was “inactive” in each case. The Potency result in experiment [7], in experiment [9], in experiment [10] and in experiment [15] was “inactive” in each case. Moreover, in experiment [8], the Potency is 7.37 µM (active).

As for `C1COC(NC(C2CC2)C2CC2)=N1`, the Potency result in [1], in experiment [2], in experiment [16] and in experiment [17] was “inactive” in each case.

Take `Cc1cnc(Nc2ccc(OCCN3CCCC3)cc2)nc1Nc1cccc(S(=O)(=O)NC(C)(C)C)c1`: the Potency result in [1], in [16] and in [17] was “inactive” in each case.

`CC(C)C[C@H](NC(=O)[C@@H](O)[C@H](N)Cc1ccccc1)C(=O)O`: the Potency in experiment [1] is 37.2 µM (active); in experiment [17], 23.5 µM (active). For the same compound, the Potency entry in [16] is “inactive”.

With `C[C@]12CCC(=O)C=C1CC[C@@H]1[C@@H]2[C@@H](O)C[C@@]2(C)[C@H]1CC[C@]2(O)C(=O)CO`, the Potency result in [1], in experiment [2], in experiment [16] and in [17] was “inactive” each time.

On to `Nc1ncnc2nc(-c3ccc(N4CCOCC4)nc3)cc(-c3cccc(Br)c3)c12`, for which the Potency result in experiment [2] and in experiment [16] was “inactive” in each case.

Take `O=C1CCCC2=C1C(c1[nH]ncc1Cl)N=C(Nc1nc3ccccc3o1)N2` (configuration not stated): the Potency result in experiment [2], in [16] and in experiment [19] was “inactive” in each case.

Turning to `OCCn1cc(-c2cnc3nnn(Cc4ccc5ncccc5c4)c3n2)cn1`, the Potency entry in experiment [2] and in [16] was “inactive” throughout.

`CC(C)(C)OC(=O)CN(Cc1ccc(Cl)cc1)Cc1ccc([N+](=O)[O-])s1`: the Potency entry in experiment [2], in [16] and in experiment [19] was “inactive” each time.

As for `CS(=O)(=O)c1cccc(CNc2nc(Nc3ccc4c(c3)CCC(=O)N4)ncc2C(F)(F)F)c1`, the Potency in experiment [2] is 11.8 µM (active). Also, in experiment [16], the Potency entry was “inactive”.

Regarding `CCOc1ccc(Cc2cc([C@@H]3O[C@H](CO)[C@@H](O)[C@H](O)[C@@H]3O)ccc2Cl)cc1`, the Potency entry in experiment [2], in experiment [16], in experiment [19] and in experiment [17] was “inactive” in each case.

Regarding `Cc1[nH]c(=O)c(C#N)cc1-c1ccc2nccn2c1`, the Potency entry in experiment [2], in experiment [16], in [19] and in [17] was “inactive” each time.

Take `O=C(O)COCCN1CCN(C(c2ccccc2)c2ccc(Cl)cc2)CC1` (configuration not stated): the Potency result in [2], in experiment [16], in [19] and in experiment [17] was “inactive” in each case.
